Measured values published in PubChem BioAssay (NCI).
This is part of a sample that, as a whole, favours compounds with a hit. Of some 83,000 tested, about 20% had one in any assay.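 Note: values are percent growth. 100 is the growth of untreated cells, values between 100 and 0 indicate rising inhibition; between -100 and 0 indicates cell death.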 Unmarked numbers belong to inactive results. Activity calls are given as the source filed them. The calls were made as follows: active = growth percent below 10; inactive = the rest.

What was measured:
Test in all cases: NCI-60 one-dose screen, 48 h (100 = growth as untreated, 0 = no growth, -100 = all killed)
Details in all cases: 10 µM
[1] = tested on: RPMI-8226 leukemia
[2] = tested on: OVCAR-8 ovarian
[3] = tested on: OVCAR-5 ovarian
[4] = tested on: OVCAR-4 ovarian
[5] = tested on: SK-OV-3 ovarian
[6] = tested on: IGROV1 ovarian
[7] = tested on: OVCAR-3 ovarian
[8] = tested on: HS 578T breast
[9] = tested on: NCI/ADR-RES ovarian
[10] = tested on: T-47D breast
[11] = tested on: BT-549 breast
[12] = tested on: MDA-MB-435 melanoma
[13] = tested on: SW-620 colon
[14] = tested on: MCF7 breast
[15] = tested on: HCT-116 colon
[16] = tested on: HCC-2998 colon
[17] = tested on: KM12 colon

For `O=C1/C(=C\c2ccc(F)cc2)CN(C(=O)c2ccccc2)C/C1=C\c1ccc(F)cc1`, the growth [1] was -19.5% (active), the growth [2] was 3.54% (active) and the growth [3] was 78.6%. For the same molecule, the growth [4] was 27.3%, the growth [5] was 74.6% and the growth [6] was 21.8%. It also gave a growth [7] of 11.3%, a growth [8] of 28.1% and a growth [9] of 24.8%. For the same molecule, the growth [10] was 57%, the growth [11] was 34.9% and the growth [12] was -39.4% (active). The growth [13] was -44.4% (active), the growth [14] was 1.32% (active) and the growth [15] was -55.3% (active). For the same molecule, the growth [16] was 16.4%.
For `Cc1ccc(C(=O)N2C/C(=C/c3ccc(F)cc3)C(=O)/C(=C/c3ccc(F)cc3)C2)cc1`, the growth [1] was -18% (active), the growth [2] was 91.4% and the growth [3] was 110%. For the same molecule, the growth [4] was 87.7%, the growth [5] was 92.5% and the growth [6] was 102%. The growth [7] was 101%, the growth [8] was 107% and the growth [9] was 82%. It also gave a growth [10] of 81.9%, a growth [11] of 92.5% and a growth [12] of 84.5%. The growth [13] was 82.4%, the growth [14] was 37.7% and the growth [15] was 10.6%. The growth [16] was 108%.
Molecule `c1ccc(CNc2ncnc3scc(-c4cccs4)c23)nc1` has a growth [1] of 40.9%, a growth [2] of 63.1% and a growth [3] of 99%. The growth [4] was 41.2%, the growth [5] was 85.1% and the growth [6] was 63.6%. For the same molecule, the growth [7] was 52.8%, the growth [8] was 79.7% and the growth [9] was 58.8%. The growth [10] was 47.3%, the growth [11] was 63.7% and the growth [12] was 63.7%. The growth [13] was 86.1%, the growth [14] was 67.1% and the growth [15] was 66.5%. It also gave a growth [16] of 106%.
In the case of `O=C1/C(=C\c2ccccc2)CN(C(=O)c2ccccc2F)C/C1=C\c1ccccc1`, the growth [1] is reported as -40.3% (active), the growth [2] is reported as 10.6% and the growth [3] is reported as 64.9%. The growth [4] was 28.8%, the growth [5] was 36.6% and the growth [6] was -11.2% (active). For the same molecule, the growth [7] was -20.1% (active), the growth [8] was -10.1% (active) and the growth [9] was 23.8%. The growth [10] was 42.7%, the growth [11] was -24.6% (active) and the growth [12] was -35.6% (active). The growth [13] was -71.7% (active), the growth [14] was -37.6% (active) and the growth [15] was -84.8% (active). For the same molecule, the growth [16] was -84.1% (active).
`COc1ccc(-c2nn(-c3cccc(NC(=O)c4cc(C(F)(F)F)cc(C(F)(F)F)c4)c3)cc2-c2ccncc2)cc1Cl` showed a growth [1] of 47.7%, a growth [2] of 66.4% and a growth [3] of 87.4%. The growth [4] was 76.4%, the growth [5] was 75.2% and the growth [6] was 77.2%. For the same molecule, the growth [7] was 54.1%, the growth [8] was 71.5% and the growth [9] was 59.9%. For the same molecule, the growth [10] was 51.5%, the growth [11] was 87.3% and the growth [12] was 6.11% (active). It also gave a growth [13] of 79.2%, a growth [14] of 54.2% and a growth [15] of 57.6%. The growth [16] was 71.1% and the growth [17] was 48.8%.
For `COc1ccc(Cn2c(C(N)=O)cc3c2-c2nc(N)ncc2CCC3)cc1`, the growth [1] was 85.5%, the growth [2] was 98.6% and the growth [3] was 87.7%. For the same molecule, the growth [4] was 99.7%, the growth [5] was 104% and the growth [6] was 101%. It also gave a growth [7] of 107%, a growth [8] of 91.3% and a growth [9] of 110%. The growth [10] was 104%, the growth [11] was 109% and the growth [12] was 97.2%. The growth [13] was 91.3%, the growth [14] was 92.7% and the growth [15] was 101%. The growth [16] was 104% and the growth [17] was 97.5%.
`O=C(O)CC(Cl)C(Cl)CC(=O)O` (configuration not stated) gave a growth [1] of 99.2%, a growth [2] of 102% and a growth [3] of 106%. The growth [4] was 104%, the growth [5] was 98.1% and the growth [6] was 106%. The growth [7] was 106%, the growth [8] was 115% and the growth [9] was 102%. For the same molecule, the growth [10] was 99.6%, the growth [11] was 97.5% and the growth [12] was 93.8%. It also gave a growth [13] of 103%, a growth [14] of 105% and a growth [15] of 111%. It also gave a growth [16] of 110% and a growth [17] of 101%.
For `CSc1nn(-c2ccccc2)c2ncnc(Oc3ccccc3)c12`, the growth [1] was 84.5%, the growth [2] was 99% and the growth [3] was 96.2%. For the same molecule, the growth [4] was 86.9%, the growth [5] was 104% and the growth [6] was 87.4%. It also gave a growth [7] of 91.2%, a growth [8] of 148% and a growth [9] of 96.6%. For the same molecule, the growth [10] was 87.7%, the growth [11] was 94.5% and the growth [12] was 102%. It also gave a growth [13] of 104%, a growth [14] of 107% and a growth [15] of 85.4%. The growth [16] was 102%.
`COc1cccc(Cn2c(-c3nonc3N)nc3ccccc32)c1` was tested, and the growth [1] was 4.9% (active), the growth [2] was 21.4% and the growth [3] was 37.5%. The growth [4] was 32.2%, the growth [5] was 6.27% (active) and the growth [6] was 28.1%. For the same molecule, the growth [7] was -54% (active), the growth [8] was 3.15% (active) and the growth [9] was 14.4%. For the same molecule, the growth [10] was 55.1%, the growth [11] was 47.9% and the growth [12] was -73.9% (active). It also gave a growth [13] of 14.4%, a growth [14] of 15.5% and a growth [15] of 18.3%. The growth [16] was 23.7%.
